Rows were chosen to be rich in hits. Some 4% of all compounds tested hit in one or more screens of this group.
TROY signal inh: inhibitors of TROY-dependent NF-kB signaling. Q293 LMP1-TROYcd NF-kB luciferase reporter, 4 h. inhibition, % at 10 µM. 360,000 tested, 0.98% active;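 active means compounds whose plate-normalised and pattern-corrected inhibition of the luciferase reporter signal at the single screening dose is 50% or more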
TWEAK Fn14 block: TWEAK-Fn14 signaling inhibition | TWEAK-stimulated Fn14 reporter cells, luciferase luminescence, 8 h | inhibition, % at 10 µM | 360,000 tested, 2% active | AID 1159606; in the data active means inhibition above about 50%
CF NFkB inh: inhibitors of cystic fibrosis induced NF-kB; AID 588850; KKLEB NF-kB-GFP reporter, PAF-induced, GFP fluorescence overnight; inhibition, % at 5 µM; 360,000 tested, 0.86% active;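 active means at least 50% inhibition at 5 µM, scaled per plate between neutral and stimulator controls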;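 further: PAF is a Pseudomonas aeruginosa culture filtrate used as stimulus; plate controls were PAF-stimulated DMSO wells for no effect and unstimulated DMSO wells for full effect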
HIF-2a inh: HIF-2a inhibition; 360,000 tested, 0.72% active; 786-0 RCC cells HIF-2a reporter, luciferase luminescence, overnight; inhibition, % at 18.8 µM; AID 624352;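 active means inhibition of the luminescence signal of 40% or more relative to plate controls, in a single-dose primary screen at 18.75 µM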
KKLEB cytotox: reduces viability of KKLEB cystic fibrosis airway cells; activity change (cytotoxicity), % at 5 µM; KKLEB CF airway cells viability, ATPlite luminescence, overnight; active compounds read low; cells stimulated with P. aeruginosa culture filtrate; 360,000 tested, 0.36% active;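 active means corrected activity change at or below -50% at 5 µM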
Peg3 prom inh: inhibitors of Peg3 promoter | HeLa PEG-Prom luciferase reporter, luminescence, overnight | inhibition, % at 20 µM | 360,000 tested, 1.7% active;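 active means inhibition of at least 50% at 20 µM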
CF NFkB conf: confirmation of cystic fibrosis induced NF-kB inhibitors | shares compounds with CF NFkB inh | KKLEB CF airway cells, PAF-induced NF-kB-GFP fluorescence, overnight | inhibition, % at 5 µM | 1,300 tested, 64% active; in the data active means inhibition above about 40%;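 further: stimulus PAF is a Pseudomonas aeruginosa filtrate and not platelet activating factor; plate controls were DMSO wells with stimulus for no effect and unstimulated DMSO wells for full effect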
* marks the source's active call; other numbers are inactive results.

For C[C@H](CO)N1C[C@H](C)[C@@H](CN(C)C(=O)Nc2ccccc2)Oc2ccc(NC(=O)Nc3ccc(C(F)(F)F)cc3)cc2C1=O the results were TROY signal inh 1, TWEAK Fn14 block 7, CF NFkB inh 0, HIF-2a inh 11, KKLEB cytotox 8 and Peg3 prom inh 1.
Screening Cc1cc(C(=O)N2CCCC2(C)C(=O)NCC(C)C)nn1C(C)(C)C (configuration not stated) returned TROY signal inh 8, TWEAK Fn14 block 1, CF NFkB inh -3, HIF-2a inh 5, KKLEB cytotox 15 and Peg3 prom inh -2.
`CCOC(=O)c1c(NC(=O)CSc2ncccn2)sc2c1CC(C)(C)NC2(C)C` gave TROY signal inh -12, TWEAK Fn14 block -14, CF NFkB inh -5, HIF-2a inh 14, KKLEB cytotox -9 and Peg3 prom inh 0.
For Cc1ccc(C(=O)N2CCN(C)CC2)cc1[N+](=O)[O-] the results were TROY signal inh 11, TWEAK Fn14 block -4, CF NFkB inh 5, HIF-2a inh 7, KKLEB cytotox -4 and Peg3 prom inh 11.
Screening CCOC(=O)CC(NS(=O)(=O)c1ccc2[nH]c(=O)sc2c1)c1ccc(C)cc1 (configuration not stated) returned TROY signal inh -18, TWEAK Fn14 block 3, CF NFkB inh -6, HIF-2a inh 9, KKLEB cytotox -3 and Peg3 prom inh 8.
Screening O=C(/C=C/c1cccc([N+](=O)[O-])c1)NC(=S)Nc1ccc(CN2CCOCC2)cc1 returned TROY signal inh 20, TWEAK Fn14 block 63*, CF NFkB inh 67*, HIF-2a inh 14, KKLEB cytotox -34, Peg3 prom inh 21 and CF NFkB conf 55*.
For O=C1OC(Nc2nc(-c3ccc(F)cc3)cs2)c2ccccc21 (configuration not stated) the results were TROY signal inh -9, TWEAK Fn14 block 59*, CF NFkB inh 53*, HIF-2a inh -69, KKLEB cytotox -2, Peg3 prom inh 42 and CF NFkB conf 71*.
C[C@@H](NC(=O)c1ncn2c1c(=O)[nH]c1cccnc12)c1ccccc1 was read as TROY signal inh 12, TWEAK Fn14 block 13, CF NFkB inh -30, HIF-2a inh 11, KKLEB cytotox 10 and Peg3 prom inh 2.
`CCC(=O)O[C@]1(C(=O)CCl)[C@@H](C)C[C@H]2[C@@H]3CCC4=CC(=O)C=C[C@]4(C)[C@@]3(F)[C@@H](O)C[C@@]21C` gave TROY signal inh 8, TWEAK Fn14 block -16, CF NFkB inh 77*, HIF-2a inh 24, KKLEB cytotox 17, Peg3 prom inh 1 and CF NFkB conf 18.
Screening CCCCNC(=O)C[C@@H]1C[C@@]2(C(=O)OC)CCCCC=C2N(CCC2=CCCCC2)C1=O returned TROY signal inh 7, TWEAK Fn14 block 3 and HIF-2a inh -9.
For CCOc1cc2c(cc1O)C(=NO)CC1C2CCC2(C)C(O)CCC12 (configuration not stated) the results were TROY signal inh 12, TWEAK Fn14 block 17, CF NFkB inh 52*, HIF-2a inh 31, KKLEB cytotox -28, Peg3 prom inh 1 and CF NFkB conf 75*.
For O=S1(=O)CC=C(CSC(=S)NC2CCS(=O)(=O)C2)C1 (configuration not stated) the results were TROY signal inh 8, TWEAK Fn14 block 21, CF NFkB inh 51*, HIF-2a inh 38, KKLEB cytotox -11, Peg3 prom inh 57* and CF NFkB conf 96*.
C/C(=N/NC(=O)c1cccs1)c1ccc(NC(=O)COc2ccc(Cl)cc2)cc1 was read as TROY signal inh -35, TWEAK Fn14 block -59, CF NFkB inh 59*, HIF-2a inh 0, KKLEB cytotox -41, Peg3 prom inh 29 and CF NFkB conf 78*.
Screening COCCN(C(=O)COC(=O)CCCc1c[nH]c2ccccc12)c1c(N)n(Cc2ccccc2)c(=O)[nH]c1=O returned TROY signal inh 0, TWEAK Fn14 block 2, CF NFkB inh 11, HIF-2a inh 13, KKLEB cytotox -8 and Peg3 prom inh 10.
`CCC1CCc2c(sc(NC(=O)c3cnccn3)c2C(N)=O)C1` (configuration not stated) gave TROY signal inh -32, TWEAK Fn14 block -20, CF NFkB inh 65*, HIF-2a inh -11, KKLEB cytotox -38, Peg3 prom inh -87 and CF NFkB conf 11.

Assay outcomes from PubChem.
